Experimental data: PubChem BioAssay AID720712 (NMMLSC, 2013)
Calls of active or inactive are those of the source.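 Rule for the calls: active = EC50 at most 10 µM with response changing by at least 30 points across doses, from an acceptable curve fit; inactive = the rest.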

Molecular target: Cell division control protein 42 homolog (Homo sapiens) (UniProt P60953)
Test: blockade of fluorescent GTP loading onto wildtype Cdc42 – biochemical, compound preincubation comparison, flow cytometry beads, Bodipy-FL-GTP, mechanism study for Ras-family GTPase inhibitor project, late-stage follow-up (AID 720712)
Settings: GST-Cdc42 beads, Bodipy-FL-GTP binding, EDTA, protocol A; series mostly up to 100 µM

Sequence of Cell division control protein 42 homolog (Homo sapiens) (P60953 whole entry, looked up): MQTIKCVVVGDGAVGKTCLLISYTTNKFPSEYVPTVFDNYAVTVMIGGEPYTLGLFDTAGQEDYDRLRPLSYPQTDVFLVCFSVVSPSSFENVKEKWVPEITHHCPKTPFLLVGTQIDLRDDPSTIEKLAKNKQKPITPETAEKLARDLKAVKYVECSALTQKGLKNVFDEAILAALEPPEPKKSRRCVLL

SMILES | outcome
CC1(C)Cc2c(sc(NC(=S)NC(=O)c3cccc(N=[N+]=[N-])c3)c2C(=O)O)CO1 | inactive
CC1(C)Cc2c(sc(NC(=S)NC(=O)c3ccc(N=[N+]=[N-])cc3)c2C(=O)O)CO1 | inactive
